Measurements: PubChem BioAssay (NCI)
This is part of a sample that, as a whole, favours compounds with a hit. Of some 83,000 tested, about 20% had one in any assay.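 Plates (96-well) were seeded with cells, treated with compound at one concentration, and incubated for 48 hours before percent growth was determined.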 A number with no mark means an inactive call. Activity calls are given as the source filed them.

What follows are compounds tested on NCI-H460 lung (assay: NCI-60 one-dose screen, 48 h (100 = growth as untreated, 0 = no growth, -100 = all killed)). Conditions: 10 µM unless noted.
Method: Growth inhibition of the NCI-H460 human Non-Small Cell Lung tumor cell line is measured as a screen for anti-cancer activity. Cells are grown in 96 well plates and exposed to the test compound for 48 hours. Compounds are tested at a single concentration, which is 10^-5 M for most compounds. The reported endpoint is percent growth (GI% or GIPRCNT), where numbers from 0 - 100% represent growth inhibition, and numbers from -100% - 0 represent cell death. For example, a value of 40 represents 60% growth inhibition. A value of 0 means no net growth occurred over the course of the experiment. A value of -40 indicates 40% of cells at the beginning of the experiment died by the end of the experiment. A value of -100 means all cells are dead at the end of the experiment.
NCI-60 Human Tumor Cell Lines Screen was performed using the standard one-dose NCI protocol, which is described in more detail at https://dtp.cancer.gov/discovery_development/nci-60/default.htm.
Compounds with GIPRCNT values below 10 were considered active. Activity score was based on GIPRCNT using the following formula: […]
Score is 0 for GIPRCNT values of 100 or above, 50 for GIPRCNT values of 0, and 100 for GIPRCNT values of -100.

Row | Structure (SMILES) | growth
1 | CN1C(=O)N(C)C2C1NN=c1s/c(=C\c3ccccc3)c(=O)n12 (stereo not given) | 17.5%
2 | O=C(Nc1cccc2c(O)c(N=Nc3ccc(S(=O)(=O)Nc4nccs4)cc3)cc(N=Nc3ccc(S(=O)(=O)Nc4nccs4)cc3)c12)C(Cl)Cl | 73.4%
3 | N#Cc1c(N)nn(C(=O)c2ccc(NC(=O)c3ccccn3)cc2)c1-c1ccc(Cl)cc1 | 15.9%
4 | NC(=S)Nc1cccc(O)c1 | 104%
5 | NS(=O)(=O)c1cnccc1Sc1ccncc1S(N)(=O)=O | 108%
6 | COc1ccc(-c2csc(C3=C(O)CN(CCCN4CCCC4=O)C3=N)n2)cc1OC | 113%
7 | CC(=O)n1c(-c2ccc(Cl)cc2)nc2c(c1=O)C(c1ccc(Cl)cc1)c1sc3c(Cl)cccc3c1O2 (stereo not given) | -30.4% (active)
8 | CC(C)(C)CC(C)(C)Nc1c(-c2ccncc2)nc2cnccn12 | 105%
9 | CN(C)c1ccc(-c2ccc3[nH]c(=O)nc(-c4ccccc4)c3c2)cn1 | 18.3%
10 | CCN(CC)CCN1C(=O)c2c(c(C)c3c(oc4cc(O)ccc43)c2C)C1=O | -69% (active)
11 | O=C(Nc1ccc(Nc2ccncc2)cc1)c1ccc(C(=O)Nc2ccc(Nc3ccncc3)cc2)cc1 | 88.2%
12 | COc1ccc(NC(=O)c2nc(-c3cc(OC)c(OC)c(OC)c3)n(-c3cccc4ccccc34)n2)cc1OC | 49.6%
13 | O=C(CCCCCCN1CC(=O)N2[C@@H](c3ccccc3Cl)c3[nH]c4ccccc4c3C[C@H]2C1=O)NO | 67.8%
14 | Cc1ccc(CCC(=O)Nc2ncc(Cc3cc(Cl)ccc3Cl)s2)o1 | 5.71% (active)
15 | C=C1C(=O)O[C@H]2[C@H]1CC/C(CNC(=O)/C=C/c1ccc(Cl)cc1Cl)=C\CC[C@@]1(C)O[C@@H]21 | 2.98% (active)
16 | Cc1cc(C)c(-c2c(C)cc(C)cc2CBr)c(CBr)c1 | 77.2%
17 | Cc1occc1-c1n[nH]c(=S)n1N1C(=O)CSC1=S | 104%
18 | Cc1ccc2[nH]c(=O)c3c(c2c1)OC(N)=C(C#N)C31c2cc(Br)ccc2-c2ccc(Br)cc21 | 40.5%
19 | CC1=C([Se]CC(OC(=O)[C@@H](CO)NC(=O)OC(C)(C)C)C(=O)NC(C)(C)C)C(=O)c2ccccc2C1=O (stereo not given in full) | -61.7% (active)
20 | CCOC(=O)c1c(-c2ccc(Cl)cc2)c(C#N)c(=O)n(-c2ccccc2CC)c1N | 82.3%

Row | Structure (SMILES) | growth
21 | COc1ccc(-c2cc(-c3ccc(Nc4nc(Nc5ccc(Cl)cc5)nc(Nc5ccc(Cl)cc5)n4)cc3)nc(N)c2C#N)cc1 | 57.6%
22 | CCSC1=NC2C(N(CC)C(=O)N2CC)N1/N=C/C=C/c1ccccc1[N+](=O)[O-] (stereo not given) | 1.33% (active)
23 | Cc1cccc(NC(=O)N/C(N)=N/c2nc(C)c(C)s2)c1 | 20.2%
24 | COc1cc2c(cc1-c1c(C)noc1C)ncc1nc(C3CCC(F)(F)CC3)n(C3CCC(OC(F)F)CC3)c12 (stereo not given) | 62.6%
25 | O=C(c1ccc(Nc2nccc(NCCCCNc3ccnc4cc(Cl)ccc34)n2)cc1)N1CCCCC1 | 12.9%
26 | S=C(Cc1ccc2c(c1)CCCC2)N1CCOCC1 | 107%
27 | CCN(CC)c1ccc(C(=O)c2ccc(N(CC)CC)cc2)cc1 | 6.72% (active)
28 | Cc1ccc(-c2c(-c3ccccc3)c(=O)oc3ccc(C)cc23)cc1 | 93.8%
29 | Cc1ccc(Nc2ccc(Nc3ccc(C)cc3)c3c2C(=O)c2cccc(O)c2C3=O)cc1 | 88.3%
30 | COc1cc2ncn3c(=O)c4c5c(sc4nc3c2cc1OC)CCCC5 | 100%
31 | O=S(=O)(O)c1ccc(N/N=C/c2ccccc2Cl)cc1 | 109%
32 | O=C1/C(=C\c2c[nH]c3ccccc23)c2ccccc2N1c1c(Cl)cccc1Cl | -89.5% (active)
33 | Cc1ccc(Nc2nc(N)nc(CSCC(=O)NN)n2)cc1 | 107%
34 | Cc1ccc(S(=O)(=O)NCC[C@@H]2C[C@H]2c2cc3ccccc3s2)cc1 | 104%
35 | CNC(=O)NCC1OC(n2cnc3c(NC(=O)Nc4ccccc4)ncnc32)C(O[Si](C)(C)C(C)(C)C)C1CC(=O)N(C)OC (stereo not given) | 18.1%
36 | Cc1cc(NCc2cc(Nc3ccnc4cc(Cl)ccc34)ccc2F)nc(N2CCSCC2)n1 | 6.39% (active)
37 | Clc1cccc(Cl)c1/C=C/c1cc(/C=C/c2c(Cl)cccc2Cl)[nH]n1 | 11.4%
38 | C=C1C(=O)O[C@H]2[C@H]1CC/C(COC(=O)C(=O)c1cn(C)c3ccc(OC)cc13)=C\CC[C@@]1(C)O[C@@H]21 | -76.3% (active)
39 | O=c1c2cc(F)ccc2sc2c(NCCCN3CCCC3)nc3ccccc3c12 | 12%
40 | Cc1cc(NCCCCNc2ccnc3cc(Cl)ccc23)nc(Nc2ccc(C(=O)N3CCCC3)cc2)n1 | 18.1%
